According to ChEMBL document CHEMBL3988442, “University of Dundee, Small-Polar-MMV Screening Library” (2021):
Screen size: about 48,000 compounds; about 13,000 (27%) showed an effect of 50% or more. The list shows a part of the results.

These molecules were tested on Wolbachia pipientis (assay: Anti-Wolbachia Cell-Based Screen). Conditions: 5 µM.
Format: functional
Design: scale not given: in the data most compounds retested in dose-response had high values

Compound	Percent Effect [%]
COc1ccccc1C(=O)N1CCC(Oc2ccc(C#N)cn2)CC1	-9.351
COCCn1cc(NCc2cccc3cn[nH]c23)cn1	-36.74
CC(C)NC(=O)[C@@H]1C[C@H](N)CN1C(=O)c1cc2ccccc2[nH]c1=O	-13.02
Cn1ccnc1-c1noc(NCc2ccccc2)n1	-0.05664
Cc1ccc(F)c(S(=O)(=O)NCc2[nH]ncc2Br)c1	-8.756
CN(C)c1nccc(NCc2cc(-c3ccco3)n[nH]2)n1	126.3
Cc1nc(CC(C)C)sc1C(=O)N1CCC(C2(C)OCCO2)CC1	1.957
Cc1cc(C)c2nc(CN3CCOC(CCO)C3)cc(O)c2c1 (stereo unspecified)	-3.808
COCCN(CCC#N)S(=O)(=O)c1ccc(F)cc1F	3.199
CSCCC(=O)N1CCN(CC(C)O)CC1 (stereo unspecified)	-18.5
Cc1nc(CN(C)C2CCN(Cc3cccc(F)c3)C2)no1 (stereo unspecified)	130.9
OC1(CN2CCC(Cc3ccccc3)CC2)CCC1	-17.41
CCn1nc(C)c2c1cnn2CC(=O)NC(C)c1cccc(OC)c1 (stereo unspecified)	108.9
CCN(CC)Cc1cnc2n1CCN(Cc1c(C)noc1C)CC2.O=C(O)C(F)(F)F.O=C(O)C(F)(F)F	-10.46
CC(CNC(=O)c1cnc[nH]1)Oc1ccccc1Br (stereo unspecified)	110.9
COc1ccc(NC(=O)N2CCC(c3noc(C)n3)CC2)cc1C	-0.09079
Cc1nnc(N2CCC(CN(C)C(C)C)CC2)c(C#N)c1C	6.063
Cc1noc(CNc2cc3c(cc2Cl)OCCCO3)n1	2.534
Cc1cc2n(n1)CC(CNC1CCN(C(=O)c3ccco3)CC1)CN2 (stereo unspecified)	7.634
CNC(=O)N1CCC2(CC1)CC[C@@]1(C(=O)NC)CN(S(C)(=O)=O)C[C@@H]21	99.51
CCCn1ncc(CN2C[C@@H]3CCCN3C[C@@H]2Cc2ccccc2)c1C	119.2
NS(=O)(=O)CCNC(=O)c1nnn(-c2ccc(F)cc2)c1C1CC1	1.057
Cc1cc(=O)c(C(=O)N2CCN(C)c3ccccc3C2)c[nH]1	106.1
CN(C(=O)C1CCCC1)C(c1cccc(F)c1)c1ccccn1 (stereo unspecified)	96.46
CN(C)CCn1c2c(ccc1=O)CCN(C(=O)c1ccoc1)CC2.O=C(O)C(F)(F)F	107.6
CC(=O)N1CCN(C(=O)CNc2c(C)cccc2OC(F)F)CC1	-9.064

Compound	Percent Effect [%]
COc1ccccc1C1CNC(=O)c2nc(-c3nccn3C)[nH]c2C1 (stereo unspecified)	6.875
CC(NCc1cccc(COC2CCCC2)c1)c1cnn(C)c1 (stereo unspecified)	126.5
O=C(CO[C@@H]1CC[C@H]2[C@H]1OCCN2CC1CCOCC1)N1CCCC1.O=C(O)C(F)(F)F	-8.196
Cc1cccc(CC(=O)NCCCOC(C)C)c1	4.055
COc1ccc(C2CC(=O)Nc3c2cnn3C2CCCC2)cc1 (stereo unspecified)	-0.6699
Cc1ccnc(CC(C)N(C)c2cc(CCN)nc(C)n2)c1 (stereo unspecified)	-16.25
OC(CN1CCC(c2ccn[nH]2)CC1)c1ccc(F)cc1F (stereo unspecified)	102.6
CC[C@@H](CO)Nc1nccc(-c2c[nH]c3cc(C(=O)OC)ccc23)n1	73.76
CN1CCC(N(C)CCC(=O)N2CCC(OCc3ccccc3)CC2)C1 (stereo unspecified)	-15.08
COCC(=O)N1CCC2(CC1)CC(COC)N(c1ncccn1)C2.O=C(O)C(F)(F)F (stereo unspecified)	-2.409
Cc1ccc(CN2CC[C@H]3[C@H]2CCN3S(C)(=O)=O)s1.O=C(O)C(F)(F)F	-3.604
COCC[C@]1(O)CCN(S(=O)(=O)c2ccc(C)cc2OC)C[C@H]1C	-114.9
O=S(=O)(c1ccccc1)N1CCCC(Cn2cncn2)C1 (stereo unspecified)	-7.569
CCc1c(C)sc2ncnc(N3CC[C@@H](N4CCOCC4)[C@H](O)C3)c12	-13.58
CCn1ncc2c1C(COCC1CC1)N(Cc1cnn(C)c1)CC2.O=C(O)C(F)(F)F.O=C(O)C(F)(F)F.O=C(O)C(F)(F)F (stereo unspecified)	-14.36
COc1ccc(CN2CCOC[C@H]2c2nc(-c3ccncc3)c[nH]2)cc1	-8.206
Cc1nn(-c2ccccc2)c(C)c1CNC(=O)NC1CC1	9.435
COCCNC(=O)CCc1c(C)nn(-c2nc(C)c(C)c(=O)[nH]2)c1C	-2.178
Cc1ccc(NC(=O)N(C)CC(O)COCCOC(C)C)c(Br)c1 (stereo unspecified)	-14.49
Cc1nn(-c2ccccc2)c(C)c1CC(=O)NC1CC(=O)N(C)C1 (stereo unspecified)	10.3
Cc1noc(C)c1CC(=O)OCC(=O)N1CCc2sccc2C1	3.916
COc1c(C(=O)N2CCOC(c3cccs3)C2)c(C)nn1C (stereo unspecified)	-3.946
CCc1cc(O)n2nc(C3CCN(C(=O)c4ccncc4)CC3)cc2n1	121.2
COCC1CN(C(=O)c2cccc(C)n2)Cc2ncnn2C1 (stereo unspecified)	-6.948
O=C(CCCn1cncn1)N1CCCC1c1noc(C2CC2)n1 (stereo unspecified)	94.63
CN(C)CCn1c(=O)oc2ccc(NC(=O)c3cc(Cl)c[nH]3)cc21	-2.174

Compound	Percent Effect [%]
CCNC(=O)NC(c1ccc(C)cc1)c1cccc(S(C)(=O)=O)c1 (stereo unspecified)	96.65
Cc1ccc(-c2nc(CNC(C)CCO)[nH]c2-c2ccccn2)cc1 (stereo unspecified)	0.0278
O=C(CNC(=O)Nc1c(F)cc(F)cc1-c1ccccc1)NC1CC1	131.5
Cl.Cn1cc(CN(Cc2ccccc2)Cc2ccccn2)cn1	101.3
O=C(NCCc1cccc(Cl)c1)C1CCOCC1	2.096
O=C(O)C(F)(F)F.O=C(O)C(F)(F)F.c1cc(CN2CCC3(CC2)CC(N2CCCC2)CO3)co1 (stereo unspecified)	-12.83
CN(C)CCn1c2c(ccc1=O)CC(NC(=O)c1ccsc1)CC2.O=C(O)C(F)(F)F (stereo unspecified)	112.1
CCc1nsc(N2CCCN(C(=O)c3ccc(OC)cc3)CC2)n1	4.92
CN1C(=O)C(C)(C)COc2cc(NS(=O)(=O)Cc3ccccc3)ccc21	11.42
CSc1ccc(NCC(=O)NCC(=O)N2CCCC2)cc1F	-3.658
CCOC(C)c1nc(CN2CCC(CNC(C)=O)CC2)cs1 (stereo unspecified)	-3.059
O=C(N[C@H]1CN(c2ccncc2)C[C@@H]1C1CC1)C1CCOCC1	31.8
Cc1cc(C)n(C2CCCN(C(=O)c3ccnc(N(C)C)c3)C2)n1 (stereo unspecified)	-18.09
O=c1ccc2c([nH]1)CCN(S(=O)(=O)c1ccc3c(c1)CCCC3)C2	-15.49
O=C1CC(c2ccc(C(=O)O)cc2)c2ncn(-c3ccccc3F)c2N1 (stereo unspecified)	10.34
CN1CCCN(C(=O)c2cnsn2)c2cc(F)ccc21	119.4
COc1ccc([C@@H]2CN(c3cc(OC)ncn3)C[C@H]2N(C)C)cc1	11.08
Cc1cc(CN2CCN(C(=O)C3(C#N)CCCC3)CC2)on1	-5.531
COc1ccc(S(=O)(=O)NCCCc2ccc(N(C)C)cc2)cc1Cl	10.52
COCCN1CCC(NC(=O)Nc2cccc(F)c2)C1 (stereo unspecified)	-22.85
Cc1n[nH]c(C)c1NC(=O)CN1CCc2c(nc(C3CC3)n2C)C1	10.04
Cc1cc(C2CCCN2C(=O)CN2C(=O)OC(C)(C)C2=O)on1 (stereo unspecified)	91.01
O=C(O)C1CN(Cc2cnc(C3CCCCC3)nc2)CCO1 (stereo unspecified)	-13.64
CO[C@@H]1CN(c2ccccc2)S(=O)(=O)[C@@]12CCN(CC1CC1)C2	88.1
O=c1cc(CN2CCCC2)nc2n1CCCN(S(=O)(=O)C1CC1)C2	95.22
Cc1noc(C)c1CN1Cc2cnn(C)c2C(COCC2CC2)C1.O=C(O)C(F)(F)F.O=C(O)C(F)(F)F (stereo unspecified)	-11.34

Compound	Percent Effect [%]
Cc1cc(C)n(C2CN(Cc3ccc(C(=O)N4CCCC4)cc3)C2)n1	-4.233
O=C(Cc1ccccn1)N1C[C@@H](Oc2cccnc2)[C@H]2OCCC[C@H]21	93.72
O=C(C1CC1)N1CCC2(COCc3cnc(NCc4ccco4)nc32)C1 (stereo unspecified)	107.6
CC(C)N1CCOC[C@H]1c1nc(C(C)(C)C)c[nH]1	-12.91
COCCN(Cc1ccc(F)cc1Cl)C(=O)c1ccncc1	-4.791
CNC(=O)[C@@H]1CCO[C@@H]2CCN(C3CCOCC3)C[C@@H]21.O=C(O)C(F)(F)F	-5.14
O=c1cc(CN2CCCC2)nc2n1CCCN(Cc1ccco1)C2	15.57
CN1CCN(C(=O)CCCc2ccccn2)c2ccc(F)cc21	-53.44
CCc1cnc(N2C[C@@H]3[C@@H](C(=O)N(C)C)CCS(=O)(=O)[C@@H]3C2)nc1	108.3
N#Cc1ncn(CC(=O)N2CCCC2c2cccs2)n1 (stereo unspecified)	-17.52
COc1ccc2[nH]c(C(=O)NCC3(N)CCCC3)cc2c1	112.8
CCn1nc(C)c(CNC(=O)NCC(C)(O)c2ccco2)c1C (stereo unspecified)	-13.65
COC(=O)N1CCCC(C(=O)NCc2cc3cccc(OC)c3o2)C1 (stereo unspecified)	-3.243
CC(=O)N1CCC(NC(=O)Cc2csc(C(C)(C)C)n2)CC1	-8.702
CS(=O)(=O)NC[C@]12COC[C@H]1CN(C(=O)c1cnccn1)C2	-1.744
CN(C)CCN(C)C(=O)Nc1cc(F)cc(N2CCCC2)c1	23.94
Cl.c1cc(CNc2cnc(C3CCCN3)cn2)ccn1 (stereo unspecified)	93.64
CCOc1ccc(-c2nc(CN(C)Cc3c(C)noc3C)cs2)cc1	-23.12
O=C(NCc1ccc(F)cc1)NCC(O)(c1cccs1)C1CC1 (stereo unspecified)	0.4051
O=C(NCc1cccc(F)c1F)c1cc(CN2CCCC(O)C2)on1 (stereo unspecified)	-4.232
CC(=O)N1CCC(NC[C@H]2Cn3c(-c4ccccc4)cnc3CO2)CC1	-3.853
Cc1nc(C)n(CC2CCCN2Cc2nc(C3CC3)no2)n1 (stereo unspecified)	2.651
CN(CC(N)=O)Cc1cc(Cl)cc2cccnc12	-12.39
